Here are results for 6 compounds from PubChem BioAssay (NCI).

Among the test systems are NCI-H23 lung; NCI-H226 lung; NCI-H322M lung; HOP-62 NSCLC; NCI-H460 lung; HOP-92 NSCLC; NCI-H522 lung; A549/ATCC NSCLC; 786-0 renal; COLO 205 colon; DU-145 prostate; K-562 leukemia; MALME-3M melanoma; MDA-MB-231 breast; RXF 393 renal; SF-268 CNS; SF-295 CNS; SF-539 CNS; UACC-257 melanoma; M14 melanoma.
Common to all, as to assay: NCI-60 one-dose screen, 48 h (100 = growth as untreated, 0 = no growth, -100 = all killed)
Conditions in all cases: 10 µM unless noted

About 83,000 compounds went through this panel and 20% of them were active in at least one assay; those are over-represented in the sample as a whole.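 Interpretation: 100, growth as untreated; towards 0, rising growth inhibition; 0, no net growth; 0 to -100, cell death. Compounds scoring below 10 were considered active.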 Values without a mark were called inactive. The source made the active and inactive calls.

On to `C=C1CCC2C3(C)COC(c4ccc(NC(C)=O)cc4)OC3CCC2(C)C1C/C=C1/C(=O)OCC1O` (stereo not given), for which the growth in the test on NCI-H23 lung is 36.4%; in the test on NCI-H226 lung, 64.5%; in the test on NCI-H322M lung, 89%; in the test on HOP-62 NSCLC, 85.5%; with NCI-H460 lung, 66.2%; in the test on HOP-92 NSCLC, 72.6%. For the same compound, the growth was 29.5% in the test with NCI-H522 lung; 35.9% in the test with A549/ATCC NSCLC; 57.1% in the test on 786-0 renal; 82.6% in the test with COLO 205 colon; 108% in the test on DU-145 prostate; 18.7% with K-562 leukemia. In addition, the growth in the test on MALME-3M melanoma is 66.6%; with MDA-MB-231 breast, 87.3%; with RXF 393 renal it was 62.6%; with SF-268 CNS it was 94%; in the test with SF-295 CNS it was 25.1%; with SF-539 CNS, 69.6%. For the same compound, the growth in the test with UACC-257 melanoma was 30.5%; with M14 melanoma, 76.3%.

For the compound `COc1cc(/C=N/NC(=O)CCN2c3ccccc3Sc3ccccc32)cc(OC)c1OC`, the growth was 71.8% in the test with NCI-H23 lung; 79.3% in the test on NCI-H226 lung; 83.2% in the test with NCI-H322M lung; 101% in the test on HOP-62 NSCLC; 95.8% in the test with NCI-H460 lung; 61.5% in the test with HOP-92 NSCLC. The growth with NCI-H522 lung was 70.3%; in the test on A549/ATCC NSCLC, 79%; with 786-0 renal it was 96.8%; in the test with COLO 205 colon, 105%; in the test on DU-145 prostate, 97.4%; in the test on K-562 leukemia it was 61.7%. The growth is 93.3% with MALME-3M melanoma; 68.5% with MDA-MB-231 breast; 85.8% with RXF 393 renal; 93.8% with SF-268 CNS; 74.3% in the test on SF-295 CNS; 85.6% in the test with SF-539 CNS. In addition, the growth with UACC-257 melanoma was 92.7%; in the test with M14 melanoma, 79.3%.

Consider `COc1cccc(C2C(C#N)=C(N)Oc3cc(OCCCCCC[P+](c4ccccc4)(c4ccccc4)c4ccccc4)ccc32)c1` (stereo not given), for which the growth in the test on NCI-H23 lung is -23.1% (active); in the test on NCI-H226 lung, 7.81% (active); in the test with NCI-H322M lung, 6.6% (active); in the test on HOP-62 NSCLC, -39% (active); in the test with NCI-H460 lung, -44.4% (active); in the test on HOP-92 NSCLC, -51.7% (active). Further, the growth in the test with NCI-H522 lung is -10.7% (active); in the test on A549/ATCC NSCLC it was 10.2%; in the test with 786-0 renal it was -46.3% (active); in the test with COLO 205 colon it was -62.5% (active); in the test on DU-145 prostate, 1.62% (active); in the test with K-562 leukemia, -21.2% (active). Besides, the growth was -73.3% (active) in the test on MALME-3M melanoma; -54.1% (active) with MDA-MB-231 breast; -63.8% (active) with RXF 393 renal; -38.5% (active) in the test on SF-268 CNS; -41.4% (active) in the test on SF-295 CNS; -58.1% (active) with SF-539 CNS. Further, the growth with UACC-257 melanoma was -21.5% (active); in the test with M14 melanoma, -49.7% (active).

For the compound `CCN(CC)CC(=O)Nc1ccc2ncnc(Nc3ccc(Oc4cccc(F)c4)c(Cl)c3)c2c1`, the growth is 74.9% with NCI-H23 lung; 87.6% in the test with NCI-H226 lung; 65.6% in the test on NCI-H322M lung; 80.4% in the test on HOP-62 NSCLC; 36.9% in the test on NCI-H460 lung; 39.5% in the test with HOP-92 NSCLC. Also, the growth in the test with NCI-H522 lung was 64.6%; with A549/ATCC NSCLC it was 55.7%; with 786-0 renal, 59.7%; in the test with COLO 205 colon it was 68.8%; in the test on DU-145 prostate, 57%; in the test on K-562 leukemia, 2.08% (active). The growth in the test with MALME-3M melanoma was 45.2%; with MDA-MB-231 breast it was 49.3%; in the test with RXF 393 renal, 43.2%; in the test on SF-268 CNS it was 58.8%; in the test on SF-295 CNS it was 87.2%; in the test on SF-539 CNS, 83.5%. Moreover, the results for the growth in the test with UACC-257 melanoma and with M14 melanoma were 67.2% and -33.8% (active), respectively.

For `N#C/C(=N\Nc1ccc(Cl)cc1)C(=O)Nc1cc(-c2ccccc2)nn1-c1ccccc1`, the growth in the test on NCI-H23 lung is 1.09% (active); with NCI-H226 lung, 51.5%; in the test with NCI-H322M lung it was 11.9%; with HOP-62 NSCLC, 61.4%; in the test with NCI-H460 lung, 8.34% (active); in the test with HOP-92 NSCLC it was -23.4% (active). Besides, the growth in the test on NCI-H522 lung was 7.38% (active); in the test with A549/ATCC NSCLC it was 33.8%; in the test with 786-0 renal it was 45.2%; in the test on COLO 205 colon, 65.4%; with DU-145 prostate, 35%; with K-562 leukemia, 12.2%. In addition, the growth in the test on MALME-3M melanoma was 2.07% (active); with MDA-MB-231 breast, 24.3%; in the test on RXF 393 renal it was 47.1%; in the test on SF-268 CNS, 19.9%; in the test with SF-295 CNS, 1.62% (active); in the test on SF-539 CNS, 52.3%. The growth in the test on UACC-257 melanoma was 13.2%; in the test with M14 melanoma it was 35.6%.

`Nc1ccc(-c2nc3ccc4[nH]ncc4c3c3c2CCCC3)cc1F`: the growth with NCI-H23 lung was 19.7%; with NCI-H226 lung, 42.2%; in the test with NCI-H322M lung, 41.3%; with HOP-62 NSCLC it was 23.1%; in the test on NCI-H460 lung, 24.8%; in the test on HOP-92 NSCLC it was 55.4%. In addition, the growth in the test on NCI-H522 lung is 22.5%; with A549/ATCC NSCLC, 11.7%; with 786-0 renal, 37%; in the test on COLO 205 colon, 12.4%; in the test with DU-145 prostate it was 38.6%; with K-562 leukemia, 30.2%. Besides, the growth was 28.3% in the test on MALME-3M melanoma; 37.6% in the test with MDA-MB-231 breast; -13% (active) in the test on RXF 393 renal; 39.9% with SF-268 CNS; 37.8% with SF-295 CNS; 24.5% in the test on SF-539 CNS. Also, the results for the growth with UACC-257 melanoma and with M14 melanoma were 26.6% and 24.9%, respectively.
